Results as given in PubChem BioAssay AID1159580 (chemical genetic matrix, 2015).
In all, about 5,500 compounds went through this assay and about 2,000 (36%) were called active. Another 18% or so got no clear call; they are omitted. Cut-off read from the data, not from the text of the source: active = normalized growth mostly below about 0.91 (no sharp cut-off); inconclusive = no clear call, values can overlap the other calls; inactive = mostly above about 0.92. The list shows a part of the results.

Experiment: chemical genetic growth profiling, strain panel (AID 1159580);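 note: tested at 20 µM; growth read once vehicle control cultures reached saturation at 30 °C; 1 = growth at the plate median or of vehicle wells; lower values mean less growth of the strain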
Conditions: growth OD

Measured: normalized growth

Nc1ccc(S(=O)(=O)Nc2ccccn2)cc1
inactive: S. cerevisiae deletion strains, locus YKL009W, strain mrt4, active compounds read low 0.993 | S. cerevisiae deletion strains, locus YKL068W, active compounds read low 0.991 | S. cerevisiae deletion strains, locus YKL085W, strain MDH1 (second series), active compounds read low 0.982 | S. cerevisiae deletion strains, locus YKL085W, strain MDH1, active compounds read low 0.982 | S. cerevisiae deletion strains, locus YKL160W, strain elf1, active compounds read low 1.02 | S. cerevisiae deletion strains, locus YKL190W, strain CNB1, active compounds read low 1.01 | S. cerevisiae deletion strains, locus YKR001C, strain vps1, active compounds read low 0.995 | S. cerevisiae deletion strains, locus YKR026C, strain gcn3, active compounds read low 1.02 | S. cerevisiae deletion strains, locus YKR091W, strain srl3, active compounds read low 1.01 | S. cerevisiae deletion strains, locus YLL001W, strain dnm1, active compounds read low 1.03 | S. cerevisiae deletion strains, locus YLL026W, active compounds read low 1.02 | S. cerevisiae deletion strains, locus YLL041C, strain sdh2, active compounds read low 1.01 | S. cerevisiae deletion strains, locus YLR027C, strain aat2, active compounds read low 1.01 | S. cerevisiae deletion strains, locus YLR039C, strain RIC1, active compounds read low 1.03 | S. cerevisiae deletion strains, locus YLR058C, strain SHM2, active compounds read low 1.01 | S. cerevisiae deletion strains, locus YLR102C, strain apc9, active compounds read low 0.993 | S. cerevisiae deletion strains, locus YLR113W, strain HOG1, active compounds read low 0.976 | S. cerevisiae deletion strains, locus YLR221C, strain rsa3, active compounds read low 0.993 | S. cerevisiae deletion strains, locus YLR258W, strain gsy2, active compounds read low 1 | S. cerevisiae deletion strains, locus YLR262C, strain YPT6 (second series), active compounds read low 1.03 | S. cerevisiae deletion strains, locus YLR262C, strain YPT6, active compounds read low 1.04 | S. cerevisiae deletion strains, locus YLR268W, strain sec22, active compounds read low 0.944 | S. cerevisiae deletion strains, locus YLR320W, strain mms22, active compounds read low 0.985 | S. cerevisiae deletion strains, locus YLR330W, strain CHS5, active compounds read low 1 | S. cerevisiae deletion strains, locus YLR342W, strain FKS1 (second series), active compounds read low 0.985 | S. cerevisiae deletion strains, locus YLR342W, strain FKS1, active compounds read low 1.01 | S. cerevisiae deletion strains, locus YLR357W, strain rsc2, active compounds read low 0.996 | S. cerevisiae deletion strains, locus YLR370C, strain arc18, active compounds read low 1.01 | S. cerevisiae deletion strains, locus YLR371W, strain rom2, active compounds read low 0.99 | S. cerevisiae deletion strains, locus YLR384C, strain iki3, active compounds read low 1.01 | S. cerevisiae deletion strains, locus YLR418C, strain cdc73, active compounds read low 0.985 | S. cerevisiae deletion strains, locus YML016C, strain PPZ1, active compounds read low 1.01 | S. cerevisiae deletion strains, locus YML032C, strain rad52, active compounds read low 0.97 | S. cerevisiae deletion strains, locus YML120C, strain ndi1, active compounds read low 1.01 | S. cerevisiae deletion strains, locus YML124C, strain tub3, active compounds read low 1 | S. cerevisiae deletion strains, locus YMR058W, strain fet3, active compounds read low 1.03 | S. cerevisiae deletion strains, locus YMR078C, strain ctf18, active compounds read low 0.989 | S. cerevisiae deletion strains, locus YMR125W, strain sto1, active compounds read low 1.01 | S. cerevisiae deletion strains, locus YMR129W, active compounds read low 1.01 | S. cerevisiae deletion strains, locus YMR205C, strain PFK2, active compounds read low 1.01 | S. cerevisiae deletion strains, locus YMR223W, strain ubp8, active compounds read low 1.01 | S. cerevisiae deletion strains, locus YMR231W, strain pep5, active compounds read low 1.01 | S. cerevisiae deletion strains, locus YMR263W, strain SAP30, active compounds read low 1.01 | S. cerevisiae deletion strains, locus YMR307W, strain GAS1, active compounds read low 1.02 | S. cerevisiae deletion strains, locus YNL067W, strain RPL9B, active compounds read low 1.01 | S. cerevisiae deletion strains, locus YNL071W, strain lat1, active compounds read low 0.998 | S. cerevisiae deletion strains, locus YNL128W, strain TEP1, active compounds read low 1.01 | S. cerevisiae deletion strains, locus YNL153C, strain GIM3, active compounds read low 1.01 | S. cerevisiae deletion strains, locus YNL183C, strain NPR1, active compounds read low 0.945 | S. cerevisiae deletion strains, locus YNL209W, strain ssb2, active compounds read low 1.01 | S. cerevisiae deletion strains, locus YNL233W, strain BNI4, active compounds read low 1 | S. cerevisiae deletion strains, locus YNL248C, strain rpa49, active compounds read low 0.985 | S. cerevisiae deletion strains, locus YNL250W, strain rad50, active compounds read low 0.988 | S. cerevisiae deletion strains, locus YNL271C, strain bni1, active compounds read low 0.998 | S. cerevisiae deletion strains, locus YNL298W, strain CLA4, active compounds read low 0.988 | S. cerevisiae deletion strains, locus YNL307C, strain MCK1, active compounds read low 0.997 | S. cerevisiae deletion strains, locus YNL322C, strain KRE1 (second series), active compounds read low 1.01 | S. cerevisiae deletion strains, locus YNL322C, strain KRE1, active compounds read low 1 | S. cerevisiae deletion strains, locus YNR049C, strain mso1, active compounds read low 1.02 | S. cerevisiae deletion strains, locus YNR052C, strain pop2, active compounds read low 0.991 | S. cerevisiae deletion strains, locus YOL006C, strain TOP1, active compounds read low 1.05 | S. cerevisiae deletion strains, locus YOL012C, strain htz1 0.921 | S. cerevisiae deletion strains, locus YOL147C, strain pex11, active compounds read low 1 | S. cerevisiae deletion strains, locus YOR001W, strain rrp6, active compounds read low 1.02 | S. cerevisiae deletion strains, locus YOR061W, strain CKA2, active compounds read low 1.01 | S. cerevisiae deletion strains, locus YOR069W, strain VPS5, active compounds read low 1.01 | S. cerevisiae deletion strains, locus YOR070C, strain gyp1, active compounds read low 1 | S. cerevisiae deletion strains, locus YOR080W, strain dia2, active compounds read low 1.02 | S. cerevisiae deletion strains, locus YOR083W, strain WHI5, active compounds read low 0.991 | S. cerevisiae deletion strains, locus YOR106W, strain vam3, active compounds read low 1.04 | S. cerevisiae deletion strains, locus YOR136W, strain idh2, active compounds read low 0.992 | S. cerevisiae deletion strains, locus YOR144C, strain elg1, active compounds read low 0.989 | S. cerevisiae deletion strains, locus YOR184W, strain ser1, active compounds read low 0.993 | S. cerevisiae deletion strains, locus YOR231W, strain MKK1, active compounds read low 0.986 | S. cerevisiae deletion strains, locus YOR265W, strain rbl2, active compounds read low 1.01 | S. cerevisiae deletion strains, locus YOR270C, strain vph1, active compounds read low 1.01 | S. cerevisiae deletion strains, locus YOR290C, strain snf2, active compounds read low 0.997 | S. cerevisiae deletion strains, locus YOR316C, strain cot1, active compounds read low 0.994 | S. cerevisiae deletion strains, locus YPL051W, strain arl3, active compounds read low 1.01 | S. cerevisiae deletion strains, locus YPL078C, strain atp4, active compounds read low 1.02 | S. cerevisiae deletion strains, locus YPL106C, strain sse1, active compounds read low 0.975 | S. cerevisiae deletion strains, locus YPL240C, strain hsp82, active compounds read low 1.02 | S. cerevisiae deletion strains, locus YPL256C, strain CLN2, active compounds read low 0.968 | S. cerevisiae deletion strains, locus YPR119W, strain clb2, active compounds read low 0.975 | S. cerevisiae deletion strains, locus YPR141C, strain kar3, active compounds read low 0.99 | S. cerevisiae deletion strains, locus YPR163C, strain tif3, active compounds read low 0.993 | S. cerevisiae deletion strains, locus YPR167C, strain met16, active compounds read low 0.986 | S. cerevisiae deletion strains, strain wtn01, active compounds read low 0.998 | S. cerevisiae strains, strain wild type, active compounds read low 1.01
